Among the data in PubChem BioAssay (NCI) are growth inhibition values, retold here.

A short description of assay [1]: NCI Yeast Anticancer Drug Screen. Data for the rad50 strain (AID 155).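 Further: 0% = growth of vehicle-only cultures of the same strain.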 Particulars: S. cerevisiae rad50 strain growth inhibition; at 50.0 µM; stronger effect = higher value. The method in brief: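 Compounds were tested on a yeast strain with an engineered DNA damage repair alteration; the reported value is growth inhibition normalised to vehicle treatment.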
The nature of assay [2]: NCI Yeast Anticancer Drug Screen. Data for the mec2-1 strain (AID 157). Particulars: S. cerevisiae mec2-1 strain, at 50.0 µM, stronger effect = higher value. In outline:
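Each compound was tested on mec2-1 yeast, a strain altered in DNA damage repair or cell cycle control. Growth inhibition is reported relative to vehicle.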

A short description of assay [3]: NCI Yeast Anticancer Drug Screen. Data for the sgs1 mgt1 strain (AID 161).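 Further: 0% = growth of cultures given vehicle only.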 To be noted: S. cerevisiae sgs1 mgt1 strain, at 50.0 µM, stronger effect = higher value. In outline:
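Genetically altered yeast, compound exposure, growth inhibition relative to vehicle.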

Assay [4] in a line: NCI Yeast Anticancer Drug Screen. Data for the cln2 rad14 strain (AID 165).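 Further: 0% = growth equal to vehicle treated cultures.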 Particulars: S. cerevisiae cln2 rad14 strain, at 50.0 µM, stronger effect = higher value. The method in brief: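 Test compounds were added to cln2 rad14 yeast cultures; inhibition of growth was then determined by comparison with vehicle treatment.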
The nature of assay [5]: NCI Yeast Anticancer Drug Screen. Data for the bub3 strain (AID 167). Particulars: S. cerevisiae bub3 mutant strain, at 50.0 µM, stronger effect = higher value. In outline: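 Growth of a checkpoint-deficient yeast mutant is measured after compound exposure. Values represent inhibition relative to vehicle.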
A short description of assay [6]: NCI Yeast Anticancer Drug Screen. Data for the mlh1 rad18 strain (AID 175). To be noted: S. cerevisiae mlh1 rad18 strain growth inhibition; at 50.0 µM; stronger effect = higher value. The method in brief: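 Inhibition values reflect reduced growth of mutant yeast versus vehicle-treated controls following compound exposure; the mutations affect DNA damage repair.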

Molecules are shown by their SMILES. Compounds without any hit were thinned out: in the full panel of roughly 79,000, 15% have a hit. Values without a mark were called inactive. Activity calls are given as the source filed them. No stated cut-off is given here; in the data, active means growth inhibition above about 70%; inactive means the rest. Where a SMILES comes first, the peptide text is derived from it. [ ]: non-standard residue; d: D form. The star is where a group is joined. Cbz = O=C(OCc1ccccc1)*; Dha = C=C(N)C(=O)O

On to `CCN(CC)c1ccc(N=C2C=C(C(=O)Nc3ccccc3OC)C(=O)c3ccccc32)c(C)c1`, for which the growth inhibition is -24.6% in assay [1]; -28.6% in assay [2]; -12.7% in assay [3]; 5.25% in assay [4]; -2.6% in assay [5]; -16.5% in assay [6].

Consider `O=C(Nc1ccc([N+](=O)[O-])cc1)Nc1nccnn1`, for which the growth inhibition in assay [1] was 5.15%; in assay [2], -13.1%; in assay [3], 10.6%; in assay [4], -39.9%; in assay [5] it was 8.4%; in assay [6] it was -0.8%.

`CCCCCCCCC[N+]12CC[N+](CCCCCCCCC)(CC1)CC2`: the growth inhibition is 8.2% in assay [1]; 15.2% in assay [2]; -4.9% in assay [3]; 2.15% in assay [4]; 8.8% in assay [5]; 5.25% in assay [6].

Regarding `N#Cc1ccc(OCCSCCCCCCCCCCSCCOc2ccc(C#N)cc2)cc1`, the growth inhibition in assay [1] is -16.8%; in assay [2], -20.9%; in assay [3], -19.8%; in assay [4], -6.05%; in assay [5] it was -1%; in assay [6], -15.8%.

In the case of `CCCCNC(=O)c1ccc(C(C)C)cc1`, the growth inhibition is 9.2% in assay [1]; -0.95% in assay [2]; 0.4% in assay [3]; -4.15% in assay [4]; -0.9% in assay [5]; -5.05% in assay [6].

On to `NS(=O)(=O)c1ccc(NC(=O)c2cccc3c(=O)c4ccccc4[nH]c23)cc1`, for which the growth inhibition in assay [1] is -2.55%; in assay [2], -1.95%; in assay [3], -13.2%; in assay [4], 14.8%; in assay [5], -6%; in assay [6], -14.1%.

As to `CC(Cc1ccco1)(C(=O)O)C(=O)O`, the growth inhibition in assay [1] was 11.8%; in assay [2] it was 16.3%; in assay [3] it was -14.8%; in assay [4], -1.3%; in assay [5], -11.8%; in assay [6], -11.6%.

In the case of `O=C(/C=C/c1ccc(O)cc1)OC[C@@H](O)COC1OC(CO)C(O)C(O)C1O` (stereo partly drawn), the growth inhibition is -5.8% in assay [1]; -5.05% in assay [2]; -4.35% in assay [3]; 6.8% in assay [4]; 8.2% in assay [5]; -3.65% in assay [6].

On to `O=C(O)c1ccccc1/C=N\NC1=NCCN1`, for which the growth inhibition was -45.1% in assay [1]; -13.4% in assay [2]; -11.4% in assay [3]; 12.7% in assay [4]; -13.7% in assay [5]; -6.35% in assay [6].

In the case of `Cc1ccc(NC(=O)Oc2ccc(Br)cc2Br)c(Cl)c1`, the growth inhibition in assay [1] was 21.1%; in assay [2] it was 17.9%; in assay [3], 16.7%; in assay [4] it was -0.25%; in assay [5] it was -6.3%; in assay [6], 41.6%.

`O=C(O)Cn1cc(I)c(=O)c(I)c1`: the growth inhibition in assay [1] was -40.4%; in assay [2], -43.7%; in assay [3], -7.2%; in assay [4], 3.15%; in assay [5], -10.3%; in assay [6], -28%.

Take `N#CC(=C1C=CC(=NOC(=O)c2ccccc2)C=C1)c1ccccc1`: the growth inhibition in assay [1] is -0.75%; in assay [2] it was 1.2%; in assay [3], 4.8%; in assay [4] it was -5.75%; in assay [5], -2.7%; in assay [6], -6.85%.

For `Brc1ccc(Br)c2nc(/C=C/c3ccccc3)ccc12`, the growth inhibition in assay [1] was 11.8%; in assay [2], 1.85%; in assay [3], -7%; in assay [4], -22.6%; in assay [5], 2.45%; in assay [6], 8.25%.

With `S=C(Nc1ccccc1)Nc1ccccn1`, the growth inhibition is 10.1% in assay [1]; -29.6% in assay [2]; 4.05% in assay [3]; -30.8% in assay [4]; -4.35% in assay [5]; 4.25% in assay [6].

Consider `CCOC(=O)CCC(NC(=O)C(N)c1ccc([N+](=O)[O-])cc1)C(=O)NC(CCC(=O)OCC)C(=O)OCC` (stereo not drawn), for which the growth inhibition is -5.4% in assay [1]; -7.5% in assay [2]; 1.2% in assay [3]; 0.5% in assay [4]; -2.55% in assay [5]; 4.55% in assay [6].

As to `NC(=O)N/N=C1\CCn2cccc21`, the growth inhibition in assay [1] was -10.8%; in assay [2], 1%; in assay [3] it was -3.25%; in assay [4], -2.2%; in assay [5] it was 1.1%; in assay [6] it was -5.1%.

For the molecule `C=C(NC(=O)CNC(=O)OCc1ccccc1)C(=O)O` (Cbz-Gly-[Dha]-OH), the growth inhibition is 3.05% in assay [1]; 11.2% in assay [2]; 7.4% in assay [3]; -9.85% in assay [4]; 15.7% in assay [5]; 14% in assay [6].

In the case of `Cc1cccc(C(=O)OC2CCCCC2)c1`, the growth inhibition in assay [1] was 1.85%; in assay [2], 1.2%; in assay [3], -3.1%; in assay [4] it was -30.4%; in assay [5], 23.9%; in assay [6], 0.5%.

As for `Cc1ccccc1C1=CCCCCC1`, the growth inhibition in assay [1] was -5.15%; in assay [2] it was -17.6%; in assay [3], -2.8%; in assay [4], 0.75%; in assay [5], -7.65%; in assay [6], -9.8%.

As for `Cc1ccnc(=S)[nH]1`, the growth inhibition was 16.9% in assay [1]; 5.45% in assay [2]; 33.1% in assay [3]; 13.3% in assay [4]; 23.6% in assay [5]; 18.3% in assay [6].

Regarding `COc1cc(C2(C)OC(=O)c3ccccc32)c(OC)c2ccccc12` (stereo not drawn), the growth inhibition in assay [1] is 27.9%; in assay [2], 2.3%; in assay [3] it was 30.4%; in assay [4], 31.3%; in assay [5] it was 30.9%; in assay [6], 14.2%.

On to `COc1ccc(CC2(C(=O)O)NCCc3cc(O)c(OC)cc32)cc1O` (stereo not drawn), for which the growth inhibition in assay [1] was 16.7%; in assay [2], -3.25%; in assay [3], -13.7%; in assay [4], 4.15%; in assay [5], -0.5%; in assay [6] it was -5.5%.

For `CCN(CC)P1(=O)C=C(C)C2C1C1C=C(C)C2P1(=O)N(CC)CC` (stereo not drawn), the growth inhibition is 3.5% in assay [1]; -2.45% in assay [2]; -5.25% in assay [3]; -5.25% in assay [4]; -34.8% in assay [5]; -13.2% in assay [6].

As to `NC(=O)NC(=O)N/N=C/c1ccccc1`, the growth inhibition in assay [1] is 23.2%; in assay [2], 2.4%; in assay [3] it was 2.8%; in assay [4], 4.15%; in assay [5] it was 7.6%; in assay [6] it was 14.9%.

Turning to `CCC1N=C(N)N=C(N)N1c1ccc(Cl)c(Cl)c1` (stereo not drawn), the growth inhibition is 16.2% in assay [1]; 11.6% in assay [2]; 9.25% in assay [3]; -8.7% in assay [4]; 10.7% in assay [5]; 37.8% in assay [6].

`C=CCC(C(=O)NC(N)=O)c1ccccc1` (stereo not drawn): the growth inhibition in assay [1] is 3.9%; in assay [2] it was -7.65%; in assay [3], -11.3%; in assay [4], 19.5%; in assay [5], 8.05%; in assay [6] it was 0.35%.

For the molecule `O=C1c2ccccc2-c2nnsc21`, the growth inhibition in assay [1] is -20.7%; in assay [2] it was -14.4%; in assay [3], 2.3%; in assay [4], -12.6%; in assay [5], -6.2%; in assay [6], 19.5%.

For the molecule `COC(=O)C[C@H](C)[C@H](C)CC(=O)O`, the growth inhibition is -17.6% in assay [1]; -19.9% in assay [2]; -1.6% in assay [3]; -7.3% in assay [4]; -0.45% in assay [5]; -12.9% in assay [6].

For `O=C(N/N=C/C1CCCCC1)C(=O)N/N=C/C1CCCCC1`, the growth inhibition in assay [1] is 4.45%; in assay [2], 6.65%; in assay [3], 8.55%; in assay [4] it was -7.45%; in assay [5], 28.2%; in assay [6], -58.5%.

Consider `Cc1cccc(N=Cc2ccc(Cl)cc2Cl)c1C`, for which the growth inhibition is 34.6% in assay [1]; 20.1% in assay [2]; 26.7% in assay [3]; 28.6% in assay [4]; 19% in assay [5]; 31.6% in assay [6].

For the molecule `Nc1nc(SCC(=O)O)nc2nc[nH]c12`, the growth inhibition in assay [1] is -0.15%; in assay [2], 3.15%; in assay [3], -13.3%; in assay [4] it was -32%; in assay [5], -7.5%; in assay [6] it was 4.95%.

Take `CN(C)CCCNc1ccc2nnn3c4ccc([N+](=O)[O-])cc4c(=O)c1c23`: the growth inhibition in assay [1] is 68.8%; in assay [2], 35%; in assay [3], 45.8%; in assay [4], 55.1%; in assay [5], 65.7%; in assay [6] it was 80% (active).

Take `C/C(=N\NC(=S)N1CCCCCC1)c1nccs1`: the growth inhibition was 3.95% in assay [1]; 0.25% in assay [2]; -1.5% in assay [3]; -18% in assay [4]; -6.9% in assay [5]; 2.15% in assay [6].

For the molecule `COc1ccc(C(N)C(=O)O)cc1` (stereo not drawn), the growth inhibition in assay [1] is -17.4%; in assay [2] it was -9.4%; in assay [3], -6.8%; in assay [4], -21.6%; in assay [5] it was -12.5%; in assay [6], -10.9%.

`CCOC(=O)c1c(C(=O)OCC)c(C)n(/N=N/n2c(C)c(C(=O)OCC)c(C(=O)OCC)c2C)c1C`: the growth inhibition in assay [1] was 29.3%; in assay [2] it was 9.75%; in assay [3], 23.6%; in assay [4], 26.3%; in assay [5], -1.45%; in assay [6] it was 12.8%.

Turning to `O=C(Nn1cnc2ccccc2c1=O)c1ccc(NC(=S)Nc2ccccc2)cc1`, the growth inhibition in assay [1] is 63.5%; in assay [2], -16.4%; in assay [3], 52.7%; in assay [4], -27.8%; in assay [5] it was -1.45%; in assay [6] it was 7.5%.

With `NC(=O)c1cc(OCc2ccccc2)nc2nc(Cl)nc(N)c12`, the growth inhibition in assay [1] is -5.05%; in assay [2] it was 14.6%; in assay [3], 3.35%; in assay [4], -15.8%; in assay [5] it was -0.8%; in assay [6] it was 5.05%.

Regarding `CCOC(=Nc1cccc2ccccc12)Nc1cccc2ccccc12`, the growth inhibition in assay [1] was -5.9%; in assay [2], -6.95%; in assay [3], -8.6%; in assay [4] it was -25.2%; in assay [5], -15.8%; in assay [6], -6.65%.
